Rows were chosen to be rich in hits. Some 2.3% of all compounds tested hit in one or more screens of this group.
PLCb3 inh: blocks human PLC-beta3 enzyme activity. Purified PLC-beta3, fluorogenic substrate, fluorescence. Q01970. hit rate 0.18% among 370,000. AID 720704. inhibition, % at 12.2 µM; in the data active = inhibition above about 11%
LEDGF integ inh: blocks HIV-1 LEDGF/p75-dependent DNA integration. hit rate 0.64% among 370,000. AID 743269. inhibition, % at 3.7 µM. TR-FRET IN-LEDGF/p75 DNA integration, Eu/Cy5;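 active = inhibition above the screen-wide mean plus 3 SD, cut at about 13% in these data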;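 also: signal is the Cy5 over europium emission ratio at 671 and 618 nm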
MBD2 inh: blocks human MBD2 binding to methylated DNA; TR-FRET, MBD2 binding to methylated oligonucleotide; Q9UBB5; inhibition, % at 4.4 µM; hit rate 0.31% among 370,000; in the data active = inhibition above about 13%
Target sequence (Q9UBB5 whole entry, looked up): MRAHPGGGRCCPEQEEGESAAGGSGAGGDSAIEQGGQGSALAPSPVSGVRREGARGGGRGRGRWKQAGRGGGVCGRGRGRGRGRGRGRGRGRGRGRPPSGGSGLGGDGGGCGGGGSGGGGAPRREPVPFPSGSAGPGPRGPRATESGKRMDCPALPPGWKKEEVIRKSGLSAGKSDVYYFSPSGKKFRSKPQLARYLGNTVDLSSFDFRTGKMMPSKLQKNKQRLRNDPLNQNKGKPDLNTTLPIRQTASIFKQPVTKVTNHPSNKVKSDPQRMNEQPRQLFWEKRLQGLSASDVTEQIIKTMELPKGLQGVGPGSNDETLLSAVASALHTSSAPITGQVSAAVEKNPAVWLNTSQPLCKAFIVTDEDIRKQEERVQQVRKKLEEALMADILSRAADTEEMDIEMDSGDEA
PLC-gamma1 inh: inhibitors of human phospholipase C gamma1; P19174; purified PLC-gamma1, fluorogenic substrate, fluorescence; inhibition, % at 12.2 µM; hit rate 0.84% among 370,000; AID 720700
UHRF1 MBD2 ctr: blocks human UHRF1 binding to methylated DNA; Q96T88; UHRF1 binding to methylated oligo, TR-FRET; inhibition, % at 4.4 µM; hit rate 0.75% among 370,000; in the data active = inhibition above about 21%;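 also: UHRF1 SRA domain binding a hemimethylated CpG hairpin DNA probe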
PLCgamma1 ctr: inhibits human PLC-gamma1 in PLC-beta3 counter-screen; shares compounds with PLC-gamma1 inh; purified PLC-gamma1, fluorogenic substrate, fluorescence; inhibition, % at 12.3 µM; hit rate 3.1% among 3,300
PLCb3 confirm: human PLC-beta3 inhibition, confirmation | shares compounds with PLC-gamma1 inh | purified PLC-beta3, fluorogenic substrate fluorescence | inhibition, % at 12.3 µM | hit rate 1% among 3,300 | AID 743261; in the data active = inhibition above about 11%
Numbers stand for hits; 0 = inactive; - = not tested or not shown. Rule as the data show it, unless noted: active = inhibition above about 9.5%; inactive = the rest.

SMILES	PLCb3 inh	LEDGF integ inh	MBD2 inh	PLC-gamma1 inh	UHRF1 MBD2 ctr	PLCgamma1 ctr	PLCb3 confirm
CCCCNC(=O)CSc1nc2ccccc2c(=O)n1CC1COc2ccccc2O1 (centres undefined)	0	0	0	13	0	0	0
Cc1[nH]c2ccccc2c1N=Nc1ccc(F)cc1	0	0	0	0	0	-	-
COC(=O)c1sc(N)c(C(=O)OC)c1CSc1nnc(-c2ccccc2Cl)n1C	0	0	0	0	0	-	-
O=C(c1ccc(NC2=NC3CS(=O)(=O)CC3S2)cc1)N1CCN(c2ccccc2F)CC1 (centres undefined)	0	0	0	0	0	-	-
O=C(CNCc1ccc(Cl)cc1)Nc1ccc2c(c1)OCCO2	0	0	0	10	0	0	0
CC(=O)c1cnc2cc(-c3ccc(C)cc3)nn2c1C	0	0	0	0	0	-	-
COc1cc(C(=O)NC2CCCCN(Cc3ccc(Cl)cc3)C2=O)cc(OC)c1OC (centres undefined)	0	0	0	0	0	-	-
Nc1cc(Cl)ccc1Oc1ccc2ccccc2c1	0	0	0	14	0	0	0
CCOC(=O)N/N=C/c1ccc(Oc2ccccc2)cc1	0	0	0	9.6	0	0	0
COc1ccc2c(c1)OC(O)(C(F)F)CC2=O (centres undefined)	0	0	0	11.9	0	0	0
CC(C)(C)c1ccc(CNc2nc(-c3ccccn3)nnc2-c2ccccc2)cc1	0	0	0	17.8	0	13.6	15.2
CCNC(=O)C1(C)CCN(Cc2ccc(C(F)(F)F)cc2)C1 (centres undefined)	0	0	0	0	0	-	-
Cc1ccccc1-c1cc(C(=O)NCc2ccc(OC(F)(F)F)cc2)n(CC2CC(c3cccnc3)=NO2)n1 (centres undefined)	0	0	0	11.4	0	0	0
CCSc1nnc(NC(=O)c2cc(C)oc2C)s1	0	0	0	11	0	0	0
COc1ccc(CCNC(=O)Cn2ncc3c2-c2cc(C)ccc2OC3)cc1	0	0	0	0	0	-	-
CCc1cccc(NS(=O)(=O)c2c(C)n[nH]c2C)c1	0	0	0	9.8	0	0	0
O=C(Nc1ccc(Cl)cn1)c1ccccc1SCc1ccccc1	0	0	0	0	0	-	-
O=C(CN1CCCCCC1)N/N=C/c1cccs1	0	0	0	16	0	0	0
COC(=O)[C@H](C)NC(=O)[C@H](CC(C)C)NC(=O)OC(C)(C)C	0	0	0	0	0	-	-
COc1cc(NS(=O)(=O)c2ccc(NC(=S)NC(C)=O)cc2)nc(OC)n1	14	0	0	16	0	0	0
O=C(NCC1CC1)C1(S(=O)(=O)c2ccccc2)CC=CC1	0	0	0	0	0	-	-
Cn1c(=O)[nH]c(=O)c2c1nc(N(CCO)Cc1ccccc1)n2CCCc1ccccc1	0	0	0	0	0	-	-
COC(=O)c1sccc1NC(=O)CN(C)NS(=O)(=O)c1ccc(Cl)cc1	0	0	0	0	0	-	-
COc1ccc(/C=C/c2nc(-c3ccccc3O)n(-c3ccccc3)n2)cc1	0	0	0	0	0	-	-
CCN(CC)C(=O)C1=C(C)N(CCC2=CCCCC2)C(=O)C(CC(=O)NCC2CCCCC2)C1 (centres undefined)	0	0	0	0	0	-	-
SMILES	PLCb3 inh	LEDGF integ inh	MBD2 inh	PLC-gamma1 inh	UHRF1 MBD2 ctr	PLCgamma1 ctr	PLCb3 confirm
CCc1cccc2c(N=O)c(O)[nH]c12	0	0	0	11	0	0	0
CC(C)CN1C(=O)C[C@@]2(C(=O)N(C)c3ccc(NC(=O)C(C)(C)C)cc32)C1c1ccccc1 (some centres undefined)	0	0	0	0	0	-	-
Nc1cc(OC(=O)c2cccs2)nn1S(=O)(=O)c1ccc(F)cc1	0	0	0	0	0	-	-
COc1ccc(S(=O)(=O)N(C)CC(=O)Nc2ccc(F)cc2)cc1	11	0	0	0	0	0	0
Clc1cc(Br)ccc1OCCOCCN1CCOCC1	14	0	0	13	0	0	0
Cc1ccc(OCc2nnc(SCC(=O)c3ccc(-c4ccccc4)cc3)n2Cc2ccco2)cc1	0	0	0	0	0	-	-
COC(=O)[C@H](CC(C)C)N1Cc2nnn(Cc3ccccc3)c2-c2cc(F)ccc2S1(=O)=O	0	0	0	0	0	-	-
CC1CCCCC1NC(=O)c1cccc(NC2=NC3CS(=O)(=O)CC3S2)c1 (centres undefined)	0	0	0	10.0	0	0	0
Cc1ccc(CNC(=O)c2cc(-c3ccccc3C)nn2CC2CC(c3cccnc3)=NO2)cc1 (centres undefined)	0	0	0	0	0	-	-
CN(C)NC(=S)NC(=O)C12CC3CC(CC(C3)C1)C2	0	0	0	0	0	-	-
Cc1cc(C(=O)O)c(CCCN)s1	12	0	0	0	0	0	0
Cc1cc2nn(-c3ccc(Cl)cc3)nc2cc1N	0	0	0	0	0	-	-
Cc1nn(-c2ccccc2)c(OC(=O)c2cccs2)c1S(=O)(=O)c1ccc([N+](=O)[O-])cc1	20	0	0	15	0	0	0
O=C(NC(=S)Nc1ccc(NC(=O)c2cccs2)cc1)c1ccco1	15	0	0	0	0	0	0
CC(=O)Nc1ccc(S(=O)(=O)c2ccc(C)cc2)cc1	0	0	0	10	0	0	0
CCOC(=O)C1C(=O)OC(C)(C)C1C(C)C(=O)c1ccc(C)cc1 (centres undefined)	0	0	0	9.5	0	0	0
CC(C)N(Cc1ccccc1)C(=O)CN1C(=O)NC2(CCCC2)C1=O	0	0	0	10	0	0	0
O=C(Nc1cccs1)OC1CC2CC1[C@H]1CCCCN1C2 (some centres undefined)	0	0	0	0	0	-	-
O=C(Nc1cccc(Cl)c1)c1csc(COCCO)n1	0	0	0	10.0	0	0	0
Cc1nc2ccc(S(=O)(=O)NCC(=O)NCc3ccc4c(c3)OCO4)cc2s1	12	0	0	0	0	0	0
CN(Cc1ccccc1)C(=O)c1ccc(NC(=O)Cc2ccc(NC(=O)C3CCN(C(=O)C4CCCC4)CC3)cc2)cc1	0	0	0	10.0	0	0	0
CCOC(=O)/C(C#N)=C1/C=CN(c2ccccc2)C=N1	0	0	0	11	0	0	0
O=C(CSc1ccccn1)Nc1ccc2c(c1)OCCO2	0	0	0	0	0	-	-
COC(=O)Cn1cnc2sc(C)c(S(=O)(=O)N3CCN(c4ccccc4OC)CC3)c2c1=O	0	0	0	10	0	0	0
COc1cc(N)c(Cl)cc1C(=O)NC1CCN(CCCOc2ccc(F)cc2)CC1OC (centres undefined)	0	0	0	11.2	0	0	0
O=C(CSc1nnc(NC(=O)c2c(F)cccc2F)s1)NC1CCCC1	0	0	0	0	0	-	-
O=C(NCCCNc1ccc(C(F)(F)F)cc1[N+](=O)[O-])c1cc(F)c(F)cc1Cl	0	0	0	0	0	-	-

Screens (PubChem)
